Measurements: PubChem BioAssay
Active and inactive are the calls of the source.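 Rule for the calls, unless noted: active = visually confirmed hit in the image check and inhibition above 20%; inconclusive = visually confirmed hit but inhibition not above 20%; inactive = no visual hit in the image check.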 Where a SMILES comes first, the peptide text is derived from it. The star is where a group is joined. Boc = CC(C)(C)OC(=O)*

Legend:
[1] = inhibitors of TNFa-induced NFkB p65 translocation, primary screen, imaging, HUVEC, MLSMR starter and 10KST1 sets (AID 438;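 active = inhibition above 20% together with a positive visual image hit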;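 note: compound added about 3h40 before a 20 min TNFalpha stimulation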;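 for inhibition: signal is the nuclear over cytoplasmic p65 intensity ratio per well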); settings: HUVEC TNFa-induced p65 nuclear translocation; cell count: measured here: nuclei count (cytotoxicity indicator), at 2.08 µM; inhibition: at 2 µM, stronger effect = higher value, 0% TNFa-plus-vehicle, 100% no-TNFa wells
[2] = inhibitors of mutant huntingtin aggregation, primary screen, imaging, exon1htt(103Q)mCFP cells, high-content imaging (AID 483;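 active = visual image review flags a hit and inhibition of aggregation exceeds 20%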;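 note: compound exposure lasted 3 days before fixation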;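 for nuclei count: percent of the per-plate median nuclei count of sample wells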); settings: exon1htt(103Q)mCFP cell line, aggregate imaging, at 2 µM; inhibition of aggregation: stronger effect = higher value; nuclei count: measured here: cell count, toxicity
[3] = inhibitors of E-selectin induction by TNFa, primary screen, imaging, HUVEC, immunofluorescence, MLSMR starter and 10KST1 sets (AID 487); settings: HUVEC TNFalpha-induced E-selectin immunofluorescence imaging, at 2 µM; inhibition: stronger effect = higher value; nuclei count: measured here: cell number, toxicity;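 for inhibition: signal is fraction of cell area covered by stained E-selectin grains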;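 for nuclei count: 100% = median nuclei count of all wells on the same plate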
[4] = molecular target: Voltage-gated potassium channel subunit beta-2 (Rattus norvegicus) (UniProt P62483); test: KvBeta enzyme negative modulators, primary screen, biochemical, NADPH fluorescence (AID 622;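 active = fluorescence slope higher than the sample average by over 3 SD, cut at about -0.22 in these data, passing the limit was not always enough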;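 note: slope of raw intensity against log time taken from 70 to 1610 s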); settings: recombinant KvBeta, 4-cyanobenzaldehyde reduction, at 10 µM, stronger effect = higher value
Voltage-gated potassium channel subunit beta-2 (Rattus norvegicus), sequence (P62483 whole entry, looked up): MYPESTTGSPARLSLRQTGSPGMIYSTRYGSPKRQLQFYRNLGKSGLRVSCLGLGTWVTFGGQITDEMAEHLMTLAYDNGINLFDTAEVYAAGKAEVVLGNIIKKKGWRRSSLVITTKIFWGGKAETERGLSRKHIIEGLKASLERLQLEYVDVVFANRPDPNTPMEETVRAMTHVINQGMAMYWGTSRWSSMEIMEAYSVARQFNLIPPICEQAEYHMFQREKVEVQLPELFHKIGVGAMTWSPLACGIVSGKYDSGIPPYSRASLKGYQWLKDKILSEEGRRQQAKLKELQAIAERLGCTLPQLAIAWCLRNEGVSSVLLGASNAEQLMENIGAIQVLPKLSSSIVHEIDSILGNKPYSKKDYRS

[5] = molecular target: Voltage-gated potassium channel subunit beta-2 (Rattus norvegicus) (UniProt P62483); test: KvBeta positive modulators, primary screen, biochemical, NADPH fluorescence (AID 623;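 active = NADPH fluorescence slope more negative than the mean of all samples by about 3 SD, 99.7% confidence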;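 note: fluorescence intensity change per second fitted from 20 to 320 s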); settings: Recombinant KvBeta, NADPH fluorescence decrease slope, 10 min; at 10 µM; stronger effect = lower value
[6] = molecular target: Alpha-2C adrenergic receptor (Homo sapiens) (UniProt P18825); test: modulators of alpha2C/GIRK thallium flux, primary screen, cell-based, HEK293 alpha2C/GIRK1/2 (AID 624;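 active = fluorescence slope after compound addition differing from the mean of all screened samples at 99.7% confidence, in either direction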;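 note: slope of fluorescence ratio to pre-addition baseline per second over 15 to 24 s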); settings: thallium flux BTC fluorescence, at 10 µM, actives lie on both sides
Alpha-2C adrenergic receptor (Homo sapiens), sequence (P18825 whole entry, looked up): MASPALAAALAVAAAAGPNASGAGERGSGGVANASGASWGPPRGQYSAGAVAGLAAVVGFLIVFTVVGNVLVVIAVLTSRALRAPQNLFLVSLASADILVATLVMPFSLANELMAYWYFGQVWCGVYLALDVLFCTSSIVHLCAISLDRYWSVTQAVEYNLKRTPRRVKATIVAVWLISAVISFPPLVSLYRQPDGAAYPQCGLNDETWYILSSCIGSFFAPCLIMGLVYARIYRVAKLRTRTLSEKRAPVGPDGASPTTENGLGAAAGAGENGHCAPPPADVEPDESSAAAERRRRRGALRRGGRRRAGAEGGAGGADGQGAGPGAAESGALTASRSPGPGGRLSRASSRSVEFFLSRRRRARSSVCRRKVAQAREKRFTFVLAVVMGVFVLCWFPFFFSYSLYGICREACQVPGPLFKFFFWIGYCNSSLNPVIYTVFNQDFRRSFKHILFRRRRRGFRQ

[7] = inhibitors of Sendai virus-induced IRF3 signaling, primary screen, TLR/RLR signaling modifier project, cell-based, Sendai virus stimulus, luciferase, 10K MLSCN set (AID 602276;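 active = inhibition at or above 50% at 10 µM; inactive = inhibition below 50%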;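 note: firefly luciferase from ISG56 promoter only with Renilla not read in this screen; 0% = Sendai virus plus DMSO and 100% = medium plus DMSO without virus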); settings: HEK293 RL24 IRF3 luciferase reporter, at 10 µM, stronger effect = higher value
[8] = inhibitors of poly I:C-induced TLR3 signaling, primary screen, cell-based, poly I:C stimulus, luciferase, 10K MLSCN set (AID 602277;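 active = inhibition of the reporter signal at or above 50%; inactive = inhibition below 50%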); settings: HEK293-TLR3 RL24 IRF3 luciferase reporter, at 10 µM, stronger effect = higher value

Structure (SMILES)	cell count [1]	inhibition [1]	inhibition of aggregation [2]	nuclei count [2]	inhibition [3]	nuclei count [3]	fluorescence slope [4]	NADPH fluorescence slope [5]	slope [6]	inhibition [7]	inhibition [8]
CC1Cc2nc(SCC(=O)Nc3ccc4c(c3)OCO4)n(-c3ccc(F)cc3)c(=O)c2S1 (stereo not drawn)	680	-23.4% (inactive)	-2.5% (inactive)	102%	-32.8% (inactive)	107%	-0.401 (inactive)	-6.4e-05 (inactive)	0.00514 (inactive)	-0.186% (inactive)	51.2% (active)
Cc1cc(C)n(-c2nc3c(c(=O)n(Cc4ccc(Cl)c(Cl)c4)c(=O)n3C)n2C)n1	404	-1.4% (inactive)	1.2% (inactive)	105%	-8.9% (inactive)	115%	-0.6 (inactive)	-1.8e-05 (inactive)	0.00595 (inactive)	4.56% (inactive)	21.6% (inactive)
COc1ccc(OC)c2[nH]c(=O)c(CCNC(=O)C(C)C)cc12	629	-21.1% (inactive)	7.9% (inactive)	79.4%	-27.3% (inactive)	112%	-0.56 (inactive)	-1.8e-05 (inactive)	0.00598 (inactive)	-3.11% (inactive)	9.79% (inactive)
COc1ccc(N2CCN(CCCNS(=O)(=O)c3c(C)noc3/C=C/N(C)C)CC2)cc1	561	8.7% (inactive)	-4.3% (inactive)	101%	-36.7% (inactive)	73.9%	-0.54 (inactive)	-6e-05 (inactive)	0.00583 (inactive)	3.23% (inactive)	38.9% (inactive)
Cc1nc2ccccc2c2oc(C(=O)NCCCN3CCCC3=O)cc12	472	1.3% (inactive)	-37.4% (inactive)	76%	-36.2% (inactive)	106%	-0.527 (inactive)	-2e-05 (inactive)	0.00837 (inactive)	10.3% (inactive)	7.6% (inactive)
c1coc(CN(Cc2cccs2)Cc2nnnn2C2CCCCC2)c1	394	-10.4% (inactive)	26.1% (inactive)	119%	-12.8% (inactive)	97.7%	-0.571 (inactive)	1.3e-05 (inactive)	0.00524 (inactive)	19.6% (inactive)	24.5% (inactive)
O=C1CCCN1Cc1ncnn1-c1ccccc1	453	-1.8% (inactive)	10.2% (inactive)	114%	-85.8% (inactive)	131%	-0.349 (inactive)	-6.8e-05 (inactive)	0.00512 (inactive)	7.63% (inactive)	3.72% (inactive)
FC(F)(F)c1cccc(N2CCN(Cc3cccnc3)CC2)c1	447	-3.8% (inactive)	-15.1% (inactive)	109%	-57.5% (inactive)	127%	-0.505 (inactive)	-6.8e-05 (inactive)	0.00521 (inactive)	17.4% (inactive)	12.1% (inactive)
Nc1nc2n(n1)C(c1cccc(Br)c1)CC(c1ccc(F)cc1)N2 (stereo not drawn)	886	-6.1% (inactive)	9.7% (inactive)	110%	-59% (inactive)	102%	-0.608 (inactive)	7.7e-06 (inactive)	0.00861 (inactive)	2.63% (inactive)	15.8% (inactive)
Cc1csc(NC(=O)c2cc3c(s2)-c2ccccc2OC3)n1	417	8.8% (inactive)	27.8% (inactive)	121%	-27.8% (inactive)	103%	-0.247 (inactive)	-1.9e-06 (inactive)	0.00681 (inactive)	-42% (inactive)	-118% (inactive)
CC(C)CCNC(=O)Cn1c(NCCC(C)C)nc2c1c(=O)n(C)c(=O)n2C	544	-8.3% (inactive)	28.1% (inactive)	80.1%	-11.6% (inactive)	102%	-0.623 (inactive)	8.9e-06 (inactive)	0.0069 (inactive)	3.06% (inactive)	33.2% (inactive)
Cc1ccc(-c2csc3ncn(-n4c(C)ccc4C)c(=O)c23)o1	575	6.1% (inactive)	-0.6% (inactive)	82.8%	55.1% (active)	66.1%	-0.468 (inactive)	3.1e-05 (inactive)	0.00663 (inactive)	-15.1% (inactive)	12.5% (inactive)
Cc1cc(NS(=O)(=O)Cc2ccccc2)cc(C)c1OCC(=O)N1CCOCC1	323	-3.3% (inactive)	-14.1% (inactive)	86.8%	-47.7% (inactive)	104%	-0.478 (inactive)	-4.7e-05 (inactive)	0.00653 (inactive)	14.5% (inactive)	10.6% (inactive)
CCC(C)C(NC(=O)OC(C)(C)C)C(=O)NC(CC(C)C)C(N)=O (stereo not drawn) (Boc-Ile-Leu-NH2; configuration not given here)	399	1.3% (inactive)	7.1% (inactive)	88.9%	56.6% (inactive)	89.8%	-0.516 (inactive)	-6.5e-05 (inactive)	0.00654 (inactive)	-6.01% (inactive)	10.9% (inactive)
O=C1OCc2cc(NC(=O)C3CCCO3)ccc21 (stereo not drawn)	790	-8.1% (inactive)	13.1% (inactive)	111%	-31.8% (inactive)	111%	-0.379 (inactive)	5.7e-07 (inactive)	0.00421 (inactive)	3.9% (inactive)	13.5% (inactive)
O=C(NC1CC1)c1cccc(Nc2ccc(-c3ccc4c(c3)OCCO4)nn2)c1	336	-1.6% (inactive)	-55% (inactive)	106%	-177% (inactive)	126%	-0.358 (inactive)	-2.6e-05 (inactive)	0.00455 (inactive)	-75.9% (inactive)	-132% (inactive)
O=S(=O)(Nc1ccn(-c2ccccc2)n1)c1ccc(Br)cc1	395	-1.6% (inactive)	20.2% (inactive)	98%	-35.6% (inactive)	119%	-0.413 (inactive)	0.000106 (inactive)	0.00791 (inactive)	10.7% (inactive)	17.4% (inactive)
CC(C)c1ncc(C(O)c2cccc3ccccc23)n1C (stereo not drawn)	640	-10.5% (inactive)	11.4% (inactive)	75.8%	-10.8% (inactive)	123%	-0.494 (inactive)	-6.2e-05 (inactive)	0.00406 (inactive)	-12.7% (inactive)	-7.56% (inactive)
CN(C(=O)c1ccc2c(=O)n3c(nc2c1)CCCCC3)c1ccccc1	588	-10.7% (inactive)	23.6% (inactive)	93.9%	63.2% (active)	76.9%	-0.457 (inactive)	-0.000341 (inactive)	0.00528 (inactive)	11.2% (inactive)	8.93% (inactive)
OC(CNCC1COc2ccccc2O1)COCc1cccs1 (stereo not drawn)	615	0.8% (inactive)	-9.6% (inactive)	105%	-133% (inactive)	131%	-0.568 (inactive)	6.2e-06 (inactive)	0.00544 (inactive)	-3.3% (inactive)	2.31% (inactive)
Cc1ccccc1-c1nc(Cc2ccccc2)no1	434	-9.1% (inactive)	12.9% (inactive)	87.9%	31.1% (inactive)	93.2%	-0.341 (inactive)	-3.8e-05 (inactive)	0.00721 (inactive)	-43.9% (inactive)	-184% (inactive)
COc1cc(OC)c(C2C(C#N)=C(N)OC3=C2C(=O)CC(C)(C)C3)cc1OC (stereo not drawn)	407	-2.7% (inactive)	22.2% (inactive)	88.4%	-27.1% (inactive)	104%	-0.501 (inactive)	-3.5e-05 (inactive)	0.00648 (inactive)	-2.62% (inactive)	5.85% (inactive)
COc1ccccc1N1C(=O)CCC1(C#N)c1ccccc1 (stereo not drawn)	567	6.9% (inactive)	-0.9% (inactive)	87.7%	-30.3% (inactive)	72.2%	-0.62 (inactive)	6e-06 (inactive)	0.0062 (inactive)	-5.14% (inactive)	9.48% (inactive)
C=CCSc1nnc(NC(=O)c2ccc(S(=O)(=O)NCC3CCCO3)cc2)s1 (stereo not drawn)	245	5.1% (inactive)	-8.6% (inactive)	88.4%	-146% (inactive)	114%	-0.496 (inactive)	-4.8e-05 (inactive)	0.00603 (inactive)	4.11% (inactive)	11% (inactive)
O=C(NCC1CCCO1)c1ccccc1-c1nc(-c2ccc(Cl)cc2)no1 (stereo not drawn)	821	-0.7% (inactive)	1.8% (inactive)	101%	-141% (inactive)	122%	-0.483 (inactive)	3.6e-05 (inactive)	0.0055 (inactive)	-17.2% (inactive)	-4.71% (inactive)
COc1ccc(C2C3=C(CCCC3=O)Nc3nc(SCc4ccccc4)nn32)cc1OC (stereo not drawn)	665	-12.9% (inactive)	9.2% (inactive)	91.2%	32.2% (inactive)	105%	-0.335 (inactive)	-6.9e-05 (inactive)	0.00626 (inactive)	6.77% (inactive)	14.4% (inactive)
CCOC(=O)c1sc(=NC(=O)c2ccc(OC)c(OC)c2)n(C)c1C	642	10.1% (inactive)	3.7% (inactive)	93.8%	47.2% (inactive)	75.6%	-0.583 (inactive)	-2.7e-05 (inactive)	0.00657 (inactive)	-16.4% (inactive)	-82.7% (inactive)
COc1cccc(-c2cc(C(=O)N3CCc4ccccc4C3)no2)c1	550	-17% (inactive)	1% (inactive)	111%	18.5% (inactive)	99.8%	-0.445 (inactive)	7.7e-06 (inactive)	0.0069 (inactive)	-3.65% (inactive)	13.4% (inactive)
